Assay outcomes as filed in PubChem BioAssay.
TRHR PAM: allosteric enhancers of human TRH receptor; TRHR cells, fluo-8 calcium fluorescence, EC20 TRH enhancement; enhancement, % at 2 µM; 360,000 compounds, 0.66% hits; AID 493056; in the data active = enhancement above about 30%; note: 0% is about no effect
Target sequence (P34981 whole entry, looked up): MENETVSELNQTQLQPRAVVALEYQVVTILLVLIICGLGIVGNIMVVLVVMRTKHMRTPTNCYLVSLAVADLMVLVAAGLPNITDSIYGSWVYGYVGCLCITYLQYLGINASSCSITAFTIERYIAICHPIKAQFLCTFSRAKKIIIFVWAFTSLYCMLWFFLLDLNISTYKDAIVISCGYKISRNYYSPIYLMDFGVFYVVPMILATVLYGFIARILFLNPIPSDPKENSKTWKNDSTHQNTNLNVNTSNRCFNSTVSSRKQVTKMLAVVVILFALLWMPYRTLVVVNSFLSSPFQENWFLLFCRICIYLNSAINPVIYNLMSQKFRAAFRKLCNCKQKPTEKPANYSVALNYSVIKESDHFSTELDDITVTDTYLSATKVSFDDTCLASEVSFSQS
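Enhancer read-out: after compound pinning and an initial kinetic agonist-mode read, an EC20 of TRH (10 nM final) was injected and fluo-8 calcium signal (Ex 480/Em 530) followed at 1 s/cycle for 100 cycles in TRHR-expressing cells.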
TRHR ag: TRH receptor (human) agonism; 360,000 compounds, 0.18% hits; activation, % at 2 µM; TRHR cells, calcium flux fluo-8, FDSS agonist mode; AID 493084; P34981; note: 0% is about no effect
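TRHR-expressing cells loaded with fluo-8 calcium dye; 23 nL library compound pin-transferred, kinetic FDSS fluorescence (Ex 480/Em 530) recorded about 180 s for agonist-induced calcium release, before a 10 nM TRH EC20 addition for potentiator mode.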
D1 antagonist: blocks dopamine activation of the human D1 receptor | HEK293 TREx D1 cells, calcium flux, dopamine EC80; stronger effect = lower value | activity change, negative = inhibition, % at 10 µM | 360,000 compounds, 3.2% hits | AID 504652; in the data active = activity change below about -30%; note: % is set by controls: 0 for no effect and ±100 for the full control effect
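Antagonism measured as reduced calcium response to an EC80 dopamine addition following 180 s compound pre-read; cells were inducible HEK293 Trex D1 plated overnight at 30 C, read kinetically at 1 cycle/sec.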
D1 PAM: potentiators of human D1 dopamine receptor; P21728; HEK293 TREx D1 cells, calcium flux, dopamine EC20 potentiation; potentiation, % at 10 µM; 360,000 compounds, 0.036% hits; in the data active = potentiation above about 30%; note: 0% is about no effect
D1 agonist: human D1 receptor agonism. P21728. HEK293 T-REx D1 cells, calcium flux, agonist mode. activation, % at 2 µM. 360,000 compounds, 1% hits. AID 504660; note: 0% is about no effect
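Tetracycline-induced HEK293 TREx D1 cells, force-coupled to calcium signalling, were dye-loaded with a no-wash calcium kit. Compound was pin-added after a 10 s baseline. Fluorescence was read kinetically at 1 cycle/s for 180 s, with calcium rises flagged as agonism.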
* hit, by the source's call. Rows were chosen to be rich in hits. Some 4.7% of all compounds tested hit in one or more screens of this group. Cut-off read from the data, not from the text of the source, unless noted: active = activation above about 30%; inactive = the rest.

What do the screens show for `Cn1nnnc1SCCCNCc1cccc(OCc2ccccc2Cl)c1`?
TRHR PAM: 3; TRHR ag: 1; D1 antagonist: -19; D1 PAM: 1; D1 agonist: 108*

Results for CCCc1ccc(C#N)c(SC2CC(=O)N(c3ccc(OC)cc3)C2=O)n1 (stereo not given) ?
TRHR PAM: 8; TRHR ag: 0; D1 antagonist: -45*; D1 PAM: -2; D1 agonist: 13

What do the screens show for `CC1(c2ccc(OC(F)F)cc2)NC(=O)N(CC(=O)Nc2ccc3c(c2)OCO3)C1=O` (stereo not given)?
TRHR PAM: -6; TRHR ag: 8; D1 antagonist: -60*; D1 PAM: -9; D1 agonist: 66*

What do the screens show for `O=c1c2cc(Br)ccc2nc(-c2cccc(C(F)(F)F)c2)n1O`?
TRHR PAM: -4; TRHR ag: 15; D1 antagonist: 3; D1 PAM: 4; D1 agonist: 62*

How did Cc1cc(C(=O)NCC(c2ccco2)N2CCCC2)c2ccccc2n1 (stereo not given) do in these assays?
TRHR PAM: 3; TRHR ag: 1; D1 antagonist: 27; D1 agonist: 5

How did COc1ccccc1CN1COc2ccc3c(C)cc(=O)oc3c2C1 do in these assays?
TRHR PAM: 2; TRHR ag: 0; D1 antagonist: 2; D1 PAM: 1; D1 agonist: 0

What do the screens show for `CC1(C)NC(=O)N(CC(O)COc2cc3ccccc3cc2C(=O)N2CCCCC2)C1=O` (stereo not given)?
TRHR PAM: -1; TRHR ag: 0; D1 antagonist: 16; D1 PAM: 2; D1 agonist: 0

Results for Cc1ccc(NC(=S)Nc2ccc(Br)cc2)cc1 ?
TRHR PAM: -9; TRHR ag: 1; D1 antagonist: -33*; D1 PAM: -15; D1 agonist: 14

How did Cc1ccc(-c2nc(N)sc2CC(=O)OCC(=O)NC2CCCC(C)C2C)cc1 (stereo not given) do in these assays?
TRHR PAM: -3; TRHR ag: -1; D1 antagonist: -41*; D1 PAM: -12; D1 agonist: 3

Results for COc1ccc(C(=O)C(CCCCC(CN(C)C)C(=O)c2ccc(OC)cc2)CN(C)C)cc1 (stereo not given) ?
TRHR PAM: -3; TRHR ag: 3; D1 antagonist: -40*; D1 PAM: -10; D1 agonist: 24

How did COc1ccc(Cc2nc3ccc(C(=O)NC(C)Cc4ncccc4C)cc3o2)cc1OC (stereo not given) do in these assays?
TRHR PAM: 5; TRHR ag: 1; D1 antagonist: -5; D1 PAM: -6; D1 agonist: 3

How did COc1ccc(S(=O)(=O)c2cn(CC(=O)Nc3ccccc3)c3ccc(Cl)cc3c2=O)cc1 do in these assays?
TRHR PAM: 11; TRHR ag: 1; D1 antagonist: -45*; D1 PAM: 1; D1 agonist: 6

Results for N#Cc1nc(-c2ccc(COc3ccccc3)o2)oc1NCc1cccnc1 ?
TRHR PAM: 6; TRHR ag: 1; D1 antagonist: -7; D1 PAM: -1; D1 agonist: -2

How did CCC1=NN(C(=O)c2ccc(Cl)cc2)C(O)(c2ccccc2)C1 (stereo not given) do in these assays?
TRHR PAM: -11; TRHR ag: 0; D1 antagonist: -4; D1 PAM: -2; D1 agonist: 8

How did Cc1ccccc1-c1ncc(CN2CCC(CO)(CCCc3ccccc3)CC2)cn1 do in these assays?
TRHR PAM: 8; TRHR ag: -2; D1 antagonist: -55*; D1 PAM: -3; D1 agonist: 10

Results for O=C(COC(=O)c1cccs1)Nc1ccccc1C(F)(F)F ?
TRHR PAM: 11; TRHR ag: 1; D1 antagonist: -32*; D1 PAM: -4; D1 agonist: 32*

What do the screens show for `CCCc1cc(C(=O)N2CCN(c3ccccc3C)CC2)cs1`?
TRHR PAM: -3; TRHR ag: 0; D1 antagonist: -43*; D1 PAM: -10; D1 agonist: 2

How did COc1ccc(C)cc1NC(=O)Nc1ccc2c(c1)CCC2 do in these assays?
TRHR PAM: 0; TRHR ag: 0; D1 antagonist: -44*; D1 PAM: -4; D1 agonist: 0

How did CCCc1nc2sc3ccccc3c(=O)c2c(=O)n1Cc1ccco1 do in these assays?
TRHR PAM: 8; TRHR ag: 0; D1 antagonist: 42; D1 PAM: 11; D1 agonist: 80*

What do the screens show for `O=C(NC12CC3CC(CC(C3)C1)C2)c1ccc(Br)o1`?
TRHR PAM: 9; TRHR ag: -2; D1 antagonist: -2; D1 PAM: -5; D1 agonist: 9

How did CCOC(=O)C(C)On1c(-c2ccc(Cl)cc2)nc2ccc([N+](=O)[O-])cc21 (stereo not given) do in these assays?
TRHR PAM: -8; TRHR ag: 0; D1 antagonist: -40*; D1 PAM: -10; D1 agonist: 7

How did CCN(CC(=O)NC1CCS(=O)(=O)C1)C(=O)c1cc(OC)c(OC)c(OC)c1 (stereo not given) do in these assays?
TRHR PAM: 4; TRHR ag: 0; D1 antagonist: -14; D1 PAM: -4; D1 agonist: 1

How did COc1ccc(CCNC(=O)CN2C(=O)COc3ccc(C)cc32)cc1OC do in these assays?
TRHR PAM: 12; TRHR ag: -1; D1 antagonist: 5; D1 PAM: 5; D1 agonist: 2

How did Cc1ccc(OCCCNC2CCCC2)cc1 do in these assays?
TRHR PAM: 2; TRHR ag: 2; D1 antagonist: 10; D1 PAM: -5; D1 agonist: 6

Results for COc1ccc(S(N)(=O)=O)cc1C(=O)OCCCOc1ccc(F)cc1 ?
TRHR PAM: 1; TRHR ag: 0; D1 antagonist: -34*; D1 PAM: 3; D1 agonist: 11

How did COc1ccc(-c2ccc3c(c2)S(=O)(=O)c2cccc(C(=O)NC4CC4)c2C3=O)cc1OC do in these assays?
TRHR PAM: 40*; TRHR ag: 0; D1 PAM: -1; D1 agonist: -2

Results for O=C(C1=COCCO1)N(Cc1nnc(-c2ccccc2Cl)o1)C1CC1 ?
TRHR PAM: -9; TRHR ag: 1; D1 antagonist: -16; D1 PAM: -11; D1 agonist: 1

How did Cc1ccc(-c2nnn(CC(=O)N(c3cccc(F)c3)C(C(=O)NC(C)(C)C)c3ccco3)n2)o1 (stereo not given) do in these assays?
TRHR PAM: -1; TRHR ag: 0; D1 antagonist: -39*; D1 PAM: -2; D1 agonist: 0

Results for CC(=O)C(N=Nc1ccccc1)(Sc1nnc(-c2ccccc2)n1-c1ccccc1)C(C)=O ?
TRHR PAM: -1; TRHR ag: 0; D1 antagonist: -32*; D1 PAM: 1; D1 agonist: 8

How did CC1CCCN(C(C(=O)Nc2ccc3c(c2)OCO3)c2ccccc2)C1 (stereo not given) do in these assays?
TRHR PAM: 9; TRHR ag: -1; D1 antagonist: 0; D1 PAM: -2; D1 agonist: 0

How did CCCn1c(CCC(=O)Nc2cc(OC)cc(OC)c2)nc2cccnc21 do in these assays?
TRHR PAM: -2; TRHR ag: -1; D1 antagonist: -9; D1 PAM: 0; D1 agonist: 1
